# In ChEMBL document CHEMBL3988442, “University of Dundee, Small-Polar-MMV Screening Library” (2021):
# About 13,000 (27%) of roughly 48,000 compounds showed an effect of 50% or more. This is one part of the list.
# Tested on: Wolbachia pipientis
# Experiment: Anti-Wolbachia Cell-Based Screen
# Type: functional
# Set-up: scale not given: in the data most compounds retested in dose-response had high values
# Conditions: 5 µM
row,SMILES,Percent Effect [%]
1,CO[C@@H]1CC[C@H]2[C@H]1OCCN2Cc1ccc(F)c(F)c1.O=C(O)C(F)(F)F,101.8
2,Cc1cnn(CC2CCCN2C(=O)c2cccnc2N(C)C)c1 (stereo unspecified),-3.738
3,O=S(=O)(CCNCc1ccc(Cl)cc1)N1CCOCC1,-1.046
4,COc1cccc(N2CCN(Cc3ccc4[nH]ccc4c3)CC2=O)c1,81.94
5,CC(c1cccc(-c2nccn2CCc2ccccn2)c1)N(C)C (stereo unspecified),15.78
6,COCCN(CC1CCCN(C2Cc3ccccc3C2)C1)C(=O)CSC (stereo unspecified),-15.09
7,Cc1ncc(CC(=O)N2CCC3(CCC(=O)N(CCO)C3)CC2)c(=O)[nH]1,13.05
8,CCc1cc(C(=O)N2CCCC2c2nc(C)c(F)c(O)n2)on1 (stereo unspecified),-4.896
9,COc1ccc(C(O)C(=O)N2CCC(c3nccn3C(C)C)CC2)cc1 (stereo unspecified),-20.71
10,O=C(O)C(F)(F)F.O=C(c1ccsc1)N1CCC2(CCN(Cc3ccccn3)C2=O)C1 (stereo unspecified),124
11,Cc1n[nH]c(C2CN(C(=O)c3csnn3)CCO2)n1 (stereo unspecified),-23.45
12,CCN1CCC(CC(=O)NCC(O)c2cccc(OC)c2)CC1 (stereo unspecified),5.929
13,O=C1NC2(CCN(C/C=C/c3ccccc3)CC2)CC1c1ccccc1 (stereo unspecified),1.619
14,Cn1cc(C(=O)N2CCCCC2CCc2ccc(O)cc2)cn1 (stereo unspecified),-2.601
15,Cc1noc(CCCC(=O)N2CSCC2C(=O)NCC2CC2)n1 (stereo unspecified),8.382
16,CC(C)Cc1noc(CN2CCOC(Cn3cncn3)C2)n1 (stereo unspecified),-1.295
17,CN(C)c1cnnc(N2CCN(C(=O)Cc3ccccc3)CC2)c1,6.121
18,Cn1nccc1C(=O)N1CCCC2(CCN(c3ccsc3)C2=O)C1 (stereo unspecified),54.5
19,COc1cccc(NC(=O)Cc2c(C)nc3c(c2C)c(=O)[nH]n3C)c1,0.5633
20,CN(C)S(=O)(=O)c1ccc(-c2nc(C#N)c(NC3CCCCC3)o2)o1,126.8
21,Cc1nn(C)cc1-c1cncn1CCc1ccc2c(c1)OCCO2.Cl,107.7
22,Cc1ccccc1[C@@H]1CN(CCOCCO)C[C@H]1C(=O)O,-28.11

row,SMILES,Percent Effect [%]
1,COCCCNC(=O)NCc1nc(C)c(C)o1,1.858
2,O=C(O)C(F)(F)F.O=C(c1ccncc1)N1C[C@@H]2CCN(c3cccnc3)C[C@@H]2C1,-5.49
3,CC(=O)N1CCC(C(=O)NCc2cc[nH]n2)(c2ccccc2)CC1,107.6
4,c1coc(-c2nnc([C@H]3CCN(Cc4ccc5c(c4)OCO5)C3)o2)c1,-14.45
5,CN(C)Cc1nn(C)c2c1CCN(C(=O)c1cnccn1)C2.O=C(O)C(F)(F)F,-5.117
6,O=C(CN1CCN(c2ccnc3c(F)ccc(F)c23)CC1)NC1CC1,-1.102
7,Cc1ncoc1C(=O)N1CCc2[nH]nc(-c3ccc4c(c3)OCO4)c2C1,-5.297
8,c1ccc(Cn2cc(CNC3CCc4ncnn4C3)cn2)cc1 (stereo unspecified),1.382
9,COc1cccc(OCCc2nc3c(cc2C(N)=O)CCC3)c1,92.52
10,Cc1ccc(S(C)(=O)=O)cc1C(=O)NS(=O)(=O)c1ccc(Cl)cc1,-5.911
11,Cc1cccc(COC[C@@H]2CC[C@H]3[C@H](CCN3C(=O)CC3CC3)O2)n1.O=C(O)C(F)(F)F,-1.291
12,COc1ccc(C(=O)N2C[C@@H](O)[C@H](NCc3ncccc3C)C2)cc1,82.18
13,CC(C)(C)c1nnc(CN2CCCC(c3cc(C(N)=O)[nH]n3)C2)o1 (stereo unspecified),1.877
14,CCOc1ccc(-c2ccc3c(c2)OCO3)cc1C(N)=O,-6.962
15,COCC(=O)N(C)Cc1ccc(F)c(F)c1,111.3
16,O=C(NCCNC(=O)c1ccc(Br)cc1)c1ccc(O)cc1,3.17
17,CN(C)S(=O)(=O)NCCn1nc(-c2ccccc2)n(C)c1=O,-0.1642
18,O=C(Cc1cccc2cccnc12)N1CCCN(c2cccnn2)CC1,-1.609
19,Cc1ccc(CN2CCC3(CCCN(S(C)(=O)=O)C3)C2)o1 (stereo unspecified),-14.58
20,Cc1cc(CN(C)Cc2cc3c(cc2OC(F)F)OCO3)on1,-6.74
21,Cc1nc(C)c(C)c(N2CCC3(CCOC3)C2)n1 (stereo unspecified),0.7248
22,Cc1noc(C2CCCN(C(=O)c3cc(-c4ccccc4)on3)C2)n1 (stereo unspecified),95.63

row,SMILES,Percent Effect [%]
1,CCc1noc(CNc2cc3c(cc2Cl)OCCO3)n1,29.93
2,NC(=O)C1CCN(Cc2ccc(S(=O)(=O)N3CCCC3)o2)CC1,-8.364
3,CC1CCN(C(CNC(=O)Cn2cccn2)c2cccs2)CC1 (stereo unspecified),-3.451
4,CC(C)N1[C@H](Cn2cncn2)C[C@@H]2CN(Cc3nccn3C)CC[C@@H]21.O=C(O)C(F)(F)F.O=C(O)C(F)(F)F.O=C(O)C(F)(F)F,2.762
5,COc1ccc(C2CCCN2C(=O)CCNc2ncccn2)cc1 (stereo unspecified),1.66
6,COc1cccc(CCC(=O)N2CCN(Cc3noc(C)n3)CC2)c1,-5.031
7,Cc1nnc2n1CC(CNCc1nc(-c3ccsc3)no1)CC2 (stereo unspecified),-10.67
8,CCNc1ccnc(NC2CCN(CC(N)=O)CC2)n1,2.921
9,Cn1cc(CNS(=O)(=O)c2cc(F)ccc2F)cn1,-25.59
10,Cc1csc(CN(C)C(C)C(=O)N2CCc3ccccc3C2)n1 (stereo unspecified),7.72
11,Clc1cnccc1N1CCCC2(CCCOC2)C1 (stereo unspecified),-10.01
12,CCOCC1c2c(ncn2C(C)C)CCN1C(=O)C1CC1 (stereo unspecified),9.389
13,Cc1nc(C)n(CC2CCCN2c2ccnc(-c3ccccc3)n2)n1 (stereo unspecified),6.693
14,CN(C)S(=O)(=O)N1CCC(c2nnc(C(F)(F)F)o2)CC1,9.522
15,O=C(O)Cc1cccc(-n2ccnc2-c2ccc(Cl)s2)c1,1.594
16,CC(=O)N1N=C(c2ccccc2)OC1C(=O)N(C)Cc1ccccc1 (stereo unspecified),105.2
17,Cc1nc(NC(=O)CN2CCOC(Cn3cccn3)C2)sc1C (stereo unspecified),-8.379
18,CCc1nc(CN(CCc2ccccc2)C2CCN(C)CC2)no1,22.84
19,O=C(CNc1ccc(OC2CCOC2)cc1)NCc1cccs1 (stereo unspecified),90.04
20,Cc1nccc(CN2CC[C@H](Oc3cccc(F)c3)[C@@](C)(O)C2)n1,-4.258
21,CS(=O)(=O)N1Cc2ccccc2CC2(CCN(Cc3ccccn3)C2)C1 (stereo unspecified),113.9
22,CC(=O)N1CCC(N2CCOC[C@H]2c2nc(C(C)(C)C)c[nH]2)CC1,-20.09

row,SMILES,Percent Effect [%]
1,CS(=O)(=O)N1CCC2(CC1)CC(OCC1CCOCC1)CO2 (stereo unspecified),-4.18
2,N#Cc1ccc(N2CCN(c3cnccn3)CC2)cc1C(F)(F)F,-11.21
3,O=C(CN1CCSCC1c1ccccc1)N1CCCC1 (stereo unspecified),-1.528
4,Cc1cc(C(F)(F)F)nc(CNC(=O)CCC2CCCN(C)C2)n1 (stereo unspecified),9.588
5,CNc1nc(C2CCCN2C(C)=O)nc2c1CN(C1CCCC1)CC2 (stereo unspecified),121.2
6,Cc1cccc(-c2nnn3c2COC(CNS(=O)(=O)C2CC2)C3)c1 (stereo unspecified),-1.824
7,O=C(c1ccsc1)N1CCN(CC(O)c2cccc(F)c2)CC1 (stereo unspecified),8.058
8,Cc1ccc(Cl)cc1NC(=O)Cn1cc(C(=O)O)ccc1=O,11.02
9,CSc1ccc(CNC(=O)NCC(O)c2cccc(F)c2)cc1 (stereo unspecified),106.1
10,CCCc1cc(N2CCC(NC3CCOCC3)CC2)nc(C)n1,29.8
11,Cc1nnc(NCC(c2ccco2)N(C)C)c(C#N)c1C (stereo unspecified),0.3665
12,CC(C)Cc1noc(CC2CCS(=O)(=O)C2)n1 (stereo unspecified),-7.316
13,CC(C)(C)c1n[nH]cc1CNCC1CCN(CC(F)(F)F)C1.Cl (stereo unspecified),-2.373
14,CS(=O)(=O)CCC(=O)Nc1cnn(-c2ccccc2Cl)c1,3.918
15,Cc1cc(N2CCOC(c3ccc(C(N)=O)cn3)C2)ncn1 (stereo unspecified),105.9
16,CCc1ncnc2c1CCN(Cc1nccs1)CC2.O=C(O)C(F)(F)F,16.77
17,O=C1NC(c2ccccc2)=N[C@@]12CC[C@@H]1CN(S(=O)(=O)C3CC3)C[C@@H]12,2.973
18,Cc1nnc(CCNC(=O)c2coc(CN3CCOCC3)c2)s1,-3.668
19,CC(SCCNS(=O)(=O)c1cnn(C)c1)c1cccs1 (stereo unspecified),10.16
20,CCCc1nnc(N2CCC(N3CCN(CCO)CC3)CC2)o1,-3.287
21,CNC(=O)c1cnc2c(C)csc2c1,142.5
22,CO[C@H]1C[C@@H](O)C12CCN(CCOc1ccc(Cl)cc1)CC2,86.28

row,SMILES,Percent Effect [%]
1,Cc1nc(C2CCCN2CC(=O)Nc2c(C)n[nH]c2C)no1 (stereo unspecified),89.73
2,COc1ccccc1OC1CN(C(=O)Cc2c(C)nc(C)[nH]c2=O)C1,-23.21
3,Cn1cc(-c2cnc(N3CCCC3)nc2)cc1C(=O)O,-13.43
4,CC(=O)N1CC(=O)N(c2ccsc2)CC12CCN(Cc1ccccn1)C2.O=C(O)C(F)(F)F (stereo unspecified),-6.842
5,CN(C)c1ncc(-c2ccc(F)cc2)c(C2CNCCO2)n1.Cl (stereo unspecified),112.1
6,CC(C)C1CN(Cc2cnc(N(C)C)nc2)CCCN1CC1CC1 (stereo unspecified),-7.489
7,CN(C)CCN1CCN(Cc2cccc(C#N)c2)Cc2cccnc21.O=C(O)C(F)(F)F.O=C(O)C(F)(F)F.O=C(O)C(F)(F)F,101.9
8,CCN(CC)C(=O)CN1CCC(c2nc(C)c3c(n2)N(C)CCC3)CC1,126.4
9,CN1CCc2onc(Cn3cccc3)c2C1.O=C(O)C(F)(F)F,-7.222
10,O=C(c1cn[nH]c1)N1CCC2(CCCN(Cc3ccc(F)c(F)c3)C2)C1 (stereo unspecified),-7.691
11,Cc1nccc([C@H]2C[C@@H]3CCN(S(=O)(=O)N(C)C)C[C@H]3O2)n1,-8.198
12,Cc1cc(NC(=O)Cn2nc(C)c(C#N)c2N)ccc1Br,-7.247
13,CN(Cc1cccnc1)[C@@H]1CN(c2ccccn2)[C@@H]2CCCO[C@H]12,82.23
14,OC(COCc1ccc(Cl)cc1)CN1CCC(c2ccn[nH]2)CC1 (stereo unspecified),-1.567
15,Cc1nccn1C1CCCN(C(=O)c2cc(O)nc3ccccc23)C1 (stereo unspecified),-15.61
16,CC(C)c1nc(C2CCCN2C(=O)CN(C)Cc2ccccc2)no1 (stereo unspecified),-1.303
17,COC(=O)CCN1CCC(C(=O)c2cc(F)ccc2F)CC1,-15.76
18,CCCn1c(SCC(N)=O)nnc1-c1csc2c1CCCC2,99.65
